The conditions of experiment [1]: Ebola virus entry assay, blue channel fluorescence.
The conditions of experiment [2]: Ebola virus entry assay, green channel fluorescence.
For experiment [3] the following is noted: Ebola virus entry assay, reporter ratio channel; AC50: Channel type: primary unless noted; outcome: Channel type: primary unless noted.
A short description of experiment [4]: qHTS profiling of the MIPE4 collection as inhibitors of Plasmodium falciparum (3D7) proliferation (AID 743344).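 Note: scaled between DMSO vehicle wells and 0.29 µM artemisinin as full inhibition.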 As to conditions: P. falciparum 3D7 in erythrocytes, SYBR Green DNA fluorescence, 72 h; at 28.5 µM (top of the series) unless noted. In short, it runs like this: (§1)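 Parasite DNA was quantified by SYBR Green I fluorescence (ex 485, em 535 nm) after overnight lysis in saponin/Triton buffer at room temperature. Cultures at 0.3% parasitemia and 2.5% hematocrit were first exposed to compound for 72 h at 37 C; signals were normalised to artemisinin (0.29 uM) and vehicle wells.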
On the technique in general: Quantitative high-throughput screening tests each substance at several concentrations.

The nature of experiment [5]: qHTS profiling of the MIPE4 collection as inhibitors of Plasmodium falciparum (DD2) proliferation (AID 743345). As to conditions: P. falciparum Dd2 in erythrocytes, SYBR Green DNA, 72 h; at 28.5 µM (top of the series) unless noted. An outline of the steps: as §1
Experiment [6] in a line: qHTS profiling of the MIPE4 collection as inhibitors of Plasmodium falciparum (DD2) proliferation (Rep 2) (AID 743346). As to conditions: P. falciparum Dd2 in erythrocytes, SYBR Green DNA, 72 h; at 28.5 µM (top of the series) unless noted. In short, it runs like this:
as §1

Experiment [7] is described as follows: qHTS profiling of the MIPE4 collection as inhibitors of Plasmodium falciparum (HB3) proliferation (AID 743347).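 Note: plate controls were DMSO vehicle wells for no effect and artemisinin wells for full effect.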 As to conditions: P. falciparum HB3 in erythrocytes, SYBR Green DNA, 72 h; at 28.5 µM (top of the series) unless noted. An outline of the steps:
as §1

The conditions of experiment [8]: Ebola virus entry assay, ratio channel.
Experiment [9] is described as follows: qHTS Assay for Identifying Gametocytocidal Compounds (AID 743244; active = well fitted curve in the direction sought with a large enough effect; an effect the other way counts as inactive or inconclusive;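 note: % is set by controls: 0 for no effect and ±100 for the full control effect; actives lower the fluorescent signal which means gametocytes are killed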). As to conditions: P. falciparum 3D7 stage III-V gametocytes, alamarBlue, 72 h; max response: stronger effect = lower value. An outline of the steps:
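Stage III–V gametocytes of P. falciparum 3D7 were seeded at 20,000 cells/well onto pre-dispensed compounds. After 72 h, 37 °C, 5% CO2, alamarBlue was added for another 24 h.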

Experiment [10] in a line: qHTS assay for cell viability of HEK293 cells (AID 743288; active = well fitted curve in the direction sought with a large enough effect; an effect the other way counts as inactive or inconclusive; note: % is set by controls: 0 for no effect and ±100 for the full control effect; nearly all actives have a fitted effect of over 50% in size). As to conditions: ATP luminescence (CellTiter-Glo), 18 h, stronger effect = lower value. In short, it runs like this: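 ATP luminescence (CellTiter-Glo) reports metabolically competent cell number after parental HEK293 cells, 2,000/well, were treated with DMSO-dissolved compounds for 18 h at 37 C; reagent incubation 30 min, room temperature.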

The nature of experiment [11]: qHTS assay for cell viability of the p53RE-bla HCT-116 cell line (AID 743292; active = well fitted curve in the direction sought with a large enough effect; an effect the other way counts as inactive or inconclusive; note: % is set by controls: 0 for no effect and ±100 for the full control effect; nearly all actives have a fitted effect of over 55% in size). As to conditions: p53RE-bla HCT-116 viability, ATP luminescence, 16 h; series mostly up to 95 µM. An outline of the steps:
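Quantitative high-throughput format: compounds in DMSO were pinned onto p53RE-bla HCT-116 cells (4,000/well) and incubated 16 h at 37 C. Total intracellular ATP, read by CellTiter-Glo luminescence, reflects viable cell number.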

Experiment [12] addresses T1, Hexokinase-4 (Homo sapiens) + Glucokinase regulatory protein (Homo sapiens) (UniProt P35557+Q14397). Nature of the experiment: qHTS assay for inhibitors of recombinant human GCK-GKRP interaction: ADP-Glo assay (AID 743206; active = well fitted curve in the direction sought with a large enough effect; an effect the other way counts as inactive or inconclusive;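 note: plate controls were DMSO plus enzyme for no effect and no enzyme for full effect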). As to conditions: ADP-Glo luminescence, 60 min, 0% = vehicle-only wells with enzyme present; series mostly up to 76.9 µM. An outline of the steps:
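Pin-transferred compounds meet a 15 nM GST-GCK/15 nM FLAG-GKRP/2 uM S6P mix (dispense concentrations). ATP is then added to 0.4 mM final with 5 mM glucose, and the reaction runs 60 min at room temperature. ADP is quantified luminescently.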

Experiment [13] addresses T1, Hexokinase-4 (Homo sapiens) + Glucokinase regulatory protein (Homo sapiens). Nature of the experiment: qHTS assay for inhibitors of recombinant human GCK-GKRP interaction: HTRF assay (AID 743207; active = well fitted curve in the direction sought with a large enough effect; an effect the other way counts as inactive or inconclusive;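 note: 0% = DMSO with GCK present and -100% = DMSO wells lacking GCK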). As to conditions: recombinant GCK-GKRP HTRF binding, 60 min; series mostly up to 57.5 µM. An outline of the steps: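 HTRF read-out (ex 320 nm; 615/665 nm emission) after 60 min RT equilibration of 5 nM GST-GCK, 5 nM FLAG-GKRP, 2 uM S6P, compound and anti-FLAG/anti-GST detection antibodies; signal normalized between DMSO wells with and without GCK.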

The structures appear in SMILES notation. Where “and” joins values, the source holds several entries; their conditions need not be identical. Equal values may be shown once. Inconclusive results are not listed. For part of these data: Potency and affinity values are given separately. Calls of active or inactive are those of the source. Unless noted, the rule behind the calls is not given here.

The results in this text go back to PubChem BioAssay (NCATS).

The AC50 is the concentration at which the activity in the assay is half-maximal.

T1 sequence (P35557 whole entry, looked up): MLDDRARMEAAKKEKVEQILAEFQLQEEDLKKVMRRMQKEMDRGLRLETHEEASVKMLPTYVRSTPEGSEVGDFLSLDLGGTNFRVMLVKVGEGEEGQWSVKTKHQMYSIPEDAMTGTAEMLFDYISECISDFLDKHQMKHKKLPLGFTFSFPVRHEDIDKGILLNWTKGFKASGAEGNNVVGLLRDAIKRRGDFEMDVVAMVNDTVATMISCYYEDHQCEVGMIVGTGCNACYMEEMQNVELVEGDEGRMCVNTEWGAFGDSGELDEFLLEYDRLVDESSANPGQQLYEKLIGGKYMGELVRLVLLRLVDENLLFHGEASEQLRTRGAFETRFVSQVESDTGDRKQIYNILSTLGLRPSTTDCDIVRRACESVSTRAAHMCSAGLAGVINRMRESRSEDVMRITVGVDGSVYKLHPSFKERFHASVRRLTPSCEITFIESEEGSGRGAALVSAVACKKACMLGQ
T1 sequence (Q14397 whole entry, looked up): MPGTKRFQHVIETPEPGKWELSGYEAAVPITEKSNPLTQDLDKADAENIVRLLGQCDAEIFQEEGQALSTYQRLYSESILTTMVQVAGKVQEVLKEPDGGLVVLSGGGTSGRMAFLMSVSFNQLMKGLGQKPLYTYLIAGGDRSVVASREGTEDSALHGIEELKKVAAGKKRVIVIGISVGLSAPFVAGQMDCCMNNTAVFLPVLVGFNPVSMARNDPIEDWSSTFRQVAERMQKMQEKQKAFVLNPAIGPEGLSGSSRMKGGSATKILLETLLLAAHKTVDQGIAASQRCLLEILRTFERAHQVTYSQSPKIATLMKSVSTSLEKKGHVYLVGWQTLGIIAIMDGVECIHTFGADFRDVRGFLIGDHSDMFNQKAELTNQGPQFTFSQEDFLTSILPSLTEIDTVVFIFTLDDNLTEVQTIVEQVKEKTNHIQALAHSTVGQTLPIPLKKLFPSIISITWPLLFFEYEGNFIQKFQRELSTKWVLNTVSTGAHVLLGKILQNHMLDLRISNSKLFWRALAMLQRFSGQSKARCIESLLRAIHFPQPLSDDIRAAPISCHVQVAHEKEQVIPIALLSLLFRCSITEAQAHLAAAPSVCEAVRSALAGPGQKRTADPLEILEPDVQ

As to `CC1(C)OC[C@@H]2O[C@@]3(C(=O)O)OC(C)(C)O[C@H]3[C@@H]2O1`, the outcome in experiment [1], in [2] and in experiment [3] was inactive.

In the case of `CN1CC(=O)NC1=N`, the call in experiment [1], in experiment [2] and in [3] was inactive.

`C[C@]12CCC(=O)C=C1CC[C@@H]1[C@H]3CC[C@](C)(O)[C@@]3(C)CC[C@@H]12` registered a parasite growth, % of DMSO control in experiment [4] of 70.7% [at 57.5 µM]. Further, in [5], the parasite growth remaining, % of DMSO control (lower = more inhibition) is 94.5% [at 57.5 µM]. Further, in experiment [6], the parasite growth, % of control (lower = inhibition) was 65.8% [at 57.5 µM]. In [7], the growth, % of control came out at 84.5% [at 57.5 µM]. For the same compound, the outcome in experiment [8], in [2] and in [3] was inactive.

As to `O=C(O)CCC(=O)O`, the compound was classed as inactive in [1], in [2] and in experiment [3].

As for `NC1=NC(=O)C(c2ccccc2)O1` (stereo not given), in [9], the max response is -7.8% (inactive). Besides, the compound was classed as inactive in experiment [1], in experiment [2] and in [3].

As to `CCO[C@H](Cc1ccc(OCCc2ccc(OS(C)(=O)=O)cc2)cc1)C(=O)O`, the outcome in experiment [1], in experiment [2] and in experiment [3] was inactive.

Take `CN(C)CCc1c[nH]c2cccc(OP(=O)(O)O)c12`: the max response in experiment [9] was 13% (inactive). Also, the compound was classed as inactive in experiment [1], in experiment [2] and in experiment [3].

Turning to `CCCCCCn1c(=O)c2c(ncn2C)n(C)c1=O`, the call in experiment [1], in experiment [2] and in experiment [3] was inactive.

Consider `COc1cc(OC)c(OC)cc1C=O`, for which the max response in experiment [9] is 4.65% (inactive); in experiment [10], -1.47% (inactive). Besides, in [11], the Potency result is “inactive”. The parasite growth, % of DMSO control in experiment [4] is 98%. Further, the parasite growth remaining, % of DMSO control (lower = more inhibition) in experiment [5] is 89%. Further, the parasite growth, % of control (lower = inhibition) in experiment [6] was determined as 110%. Further, the growth, % of control in [7] came out at 102%. Further, the outcome in experiment [8], in [2] and in [3] was inactive.

Regarding `OC[C@H]1O[C@H](O[C@]2(CCl)O[C@H](CCl)[C@@H](O)[C@@H]2O)[C@H](O)[C@@H](O)[C@H]1Cl`, the compound was classed as inactive in experiment [1], in experiment [2] and in [3].

Turning to `NCCc1ccc(O)cc1`, the outcome in experiment [12], in [13], in experiment [1], in [2] and in [3] was inactive. In addition, the max response in experiment [9] was -2.18% (inactive) and 16.8% (inactive); in [10] it was -6.56% (inactive). Further, in experiment [11], the Potency result is “inactive”.

`CCN(CC)C(C)CN1c2ccccc2Sc2ccccc21` (stereo not given): the compound was called inactive in [1], in experiment [2] and in [3].

As to `CC(=O)NCc1c(I)c(NC(C)=O)c(I)c(C(=O)O)c1I`, the compound was called inactive in experiment [1], in experiment [2] and in experiment [3].

`NC(=O)NC(=O)Cc1ccccc1`: the call in experiment [1], in [2] and in [3] was inactive.

As for `Cc1[nH]cnc1-c1ccc(Cl)cc1`, the result in experiment [1], in [2] and in experiment [3] was inactive.

For `CC(C)c1ccc2oc3nc(N)c(C(=O)O)cc3c(=O)c2c1`, the result in experiment [1], in experiment [2] and in experiment [3] was inactive.

Regarding `CC(=O)Nc1ccc(S(=O)(=O)Nc2cc(C)on2)cc1`, the compound was classed as inactive in experiment [1], in [2] and in experiment [3].

On to `CCCC(=O)c1cc(O)c(O)cc1O`, for which the AC50 in experiment [8] and in experiment [3] was 10 µM (active) each time. In addition, in experiment [2], the compound was called inactive.

Regarding `CCCCCCCCCCCCCCCCCC(=O)O`, the call in experiment [1], in experiment [2] and in experiment [3] was inactive.
